102 molecules from PubChem BioAssay AID1259343 (VanderVen Lab, College of Veterinary Medicine, Cornell …, 2017) can be followed below.

SMILES strings stand for the structures. The whole screen tested about 6,200 compounds, of which about 2,900 (47%) were called active. Rule as the data show it: active = inhibition above about 50%; inactive = the rest. So high a share suggests a set chosen from earlier hits. The list shows a part of the results.

The nature of the test: Mycobacterium tuberculosis growth inhibition, primary screen (AID 1259343). The note with it: inhibition: at 10 µM, hits give high values; outcome: 10 uM.
Regarding `O=c1[nH]c(=O)n(CCC2=CCCCC2)c(O)c1C=C1C=CC=N1`, the inhibition is 89.4% (active).
Next, `O=C(c1ccc(-c2ccccc2)cc1)C1CCCN(Cc2ccncc2)C1` (configuration not stated): “inactive”.
Regarding `O=S(=O)(c1ccc(F)cc1)N1CCCC(OCc2cc(F)cc(F)c2)C1` (configuration not stated), the inhibition is 2.58% (inactive).
Next, `Cc1ccc(-c2c[nH]n3c(=O)cc(C(C)(C)C)nc23)cc1`: 98.8% (active).
Regarding `CC1CCc2c(nc3sc4c(c3c2N)CCCC4)C1` (configuration not stated), the inhibition was 32.6% (inactive).
Regarding `Cc1ccc(-c2nnn(Cc3cc(C)on3)n2)cc1`, the inhibition was 57.2% (active).
Next, `OCC1(CCc2ccccc2)CCCN(c2ncnc3sccc23)C1` (configuration not stated): 22.8% (inactive); `O=C(O)c1ccccc1-c1c2cc(Br)c(=O)cc-2oc2[c]([Hg])c(O)c(Br)cc12`: 66.5% (active); `CN(CC(=O)Nc1sc2c(c1C#N)CCCCC2)Cc1ccco1`: 49.1% (inactive).
Turning to `Fc1ccccc1-c1nnc(SCc2cccc3ccccc23)o1`, the inhibition is 85.9% (active).
The same measure for `O=S(=O)(Nc1ccc(F)c(Cl)c1)c1ccc(Br)s1`: 24.5% (inactive); for `COc1ccccc1CNc1nccn(-c2cccc(C)c2)c1=O`: 12.8% (inactive); for `O=S(=O)(Nc1nc2ccccc2s1)c1ccc(Br)s1`: 70.2% (active).
The same measure for `O=C(c1cccs1)c1coc2ccc(Cl)cc2c1=O`: 43.6% (inactive).
The same measure for `Fc1ccc(CN2CCN(c3cc(Oc4ccc(F)cc4Cl)ncn3)CC2)cc1`: 39.7% (inactive); for `CC(C)N(C(=O)CCl)c1ccccc1`: 100% (active).
For `CC1CC1c1ccc(/C=C2/SC(N)=NC2=O)o1` (configuration not stated), the inhibition is 5.99% (inactive).
The same measure for `COc1ccc(-n2nc([N+](=O)[O-])c(=NCCC3=CCCCC3)n2O)cc1`: 95.6% (active).
On to `Cc1ccc(-c2cc(C(F)F)nc(S(C)(=O)=O)n2)cc1`, for which the inhibition was 90.4% (active).
Next, `O=S(=O)(c1ccc(Cl)cc1)N1CCCC2CCCCC21` (configuration not stated): 23.9% (inactive); `O=c1c(O)c(-c2ccc(O)c(O)c2)oc2cc(O)cc(O)c12`: 36.4% (inactive); `COc1ccc(CN2CCN(c3ncnc4c3cnn4-c3ccccc3)CC2)cc1F`: 82.1% (active).
Next, `CCc1ccc(N2C(=O)C3N=NN(Cc4ccccc4C)C3C2=O)cc1` (configuration not stated): 76.5% (active); `COc1ccc(/C=C/CN2CCN(c3cc(-n4cccn4)ncn3)CC2)cc1`: 89.8% (active).
With `COc1ccc(C2CC(=O)C3=C(C2)NC(C)=C(C#N)C3c2ccc(Cl)c(Cl)c2)cc1` (configuration not stated), the inhibition was -9.69% (inactive).
`COc1cc(C(=O)C(C#N)C(=O)CC(C)(C)C)ccc1C` (configuration not stated): the inhibition is 101% (active).
As to `Cc1cc(N2CC[C@@H](c3ccc4c(c3)OCO4)[C@H](O)C2)nc2cc(F)ccc12`, the inhibition was 11.3% (inactive).
Next, `C=CCNc1nnc(Sc2ncccc2[N+](=O)[O-])s1`: 98.3% (active); `O=C(CCC(=O)c1ccc(-c2ccccc2)cc1)NC1=NCCS1`: 33.8% (inactive); `Cc1cc(=O)[nH]c(-n2nc(-c3cccs3)cc2NC(=O)c2ccco2)n1`: 99.9% (active).
Next, `CC(C)Cc1cc(C(=O)N2C[C@@H]3[C@H](C2)[C@H]2CC[C@@H]3O2)on1`: 83.1% (active); `Cc1cc(=O)[nH]c(-n2nc(C3CC3)cc2NC(=O)c2ccco2)n1`: -24.5% (inactive).
As for `CCOc1ccc(C2C(c3nc4ccccc4s3)=C(O)C(=O)N2c2cc(C)on2)cc1OC` (configuration not stated), the inhibition was 46.5% (inactive).
Next, `O=C(NS(=O)(=O)c1ccc(Br)s1)c1ccc(Cl)cc1Cl`: 82.9% (active).
Next, `NC(Cc1ccc(C(F)(F)F)cc1)c1csc(Nc2cnccn2)n1` (configuration not stated): 53% (active).
The same measure for `CCCc1nnc(NC(=O)CC(=O)Nc2ccccc2C(=O)O)s1`: 9.89% (inactive).
Turning to `Cn1nc(C(=O)Nc2ccc(-c3nccs3)cc2)ccc1=O`, the inhibition was 85.9% (active).
Next, `CN(C1CCCCC1)S(=O)(=O)NCC1Cc2ccccc2O1` (configuration not stated): -12.8% (inactive); `COc1ccc(OCCCCOc2ccccc2[N+](=O)[O-])cc1`: 76.2% (active); `CN1N=C(CC(=O)Nc2ccc(-n3nccc3C(F)(F)F)cc2)CC1=O`: 87.8% (active).
Next, `O=C(CCC1CCN(C(=O)CCc2ccccc2)CC1)Nc1ccc2c(c1)OCCO2`: 0.33% (inactive).
Turning to `O=C(COc1c(F)c(F)cc(F)c1F)c1ccc[nH]1`, the inhibition is 65.2% (active).
The same measure for `Cc1cccc(N2CCN(C(C)C(=O)Nc3cc(C)on3)CC2)c1` (configuration not stated): 85.9% (active).
Next, `c1ccc(N2CCC(=NC3=NCCCCC3)N2)cc1`: 4.7% (inactive).
Next, `O=C1c2ccccc2C(=O)N1CC1CC2C=CC1C2` (configuration not stated): 38.1% (inactive); `CCOc1ccc(C=C2N=C(C(C)(C)C)OC2=O)cc1OC`: 23.4% (inactive); `Brc1ccccc1-c1csc(=Nc2cccnc2)n1C1CC1`: 36.9% (inactive).
Regarding `Fc1ccc(-c2cnn3c(NCc4cccc(Cl)c4)ccnc23)cc1Cl`, the inhibition is 57.7% (active).
The same measure for `CCCc1nc(N2CC[C@@H](c3ccc4ccccc4c3)[C@H](O)C2)no1`: 23% (inactive); for `CCCc1cc(=O)[nH]c(-n2nc(C)cc2NC(=O)c2cccc(Br)c2)n1`: 101% (active); for `CNC(=O)COc1ccc(Oc2ccc(C)cc2)cc1`: 25.8% (inactive).
The same measure for `CCCn1nc(C)c(CNc2ccc(Br)cc2)c1C`: 20% (inactive); for `Oc1ccc(-c2nc3cc(Cl)ccc3s2)cc1`: 36.2% (inactive).
Next, `Cc1nc(-n2nc(C3CC3)cc2NC(=O)c2ccc(F)cc2)[nH]c(=O)c1C`: 101% (active); `Cc1cc(NC(=O)c2cc(Cl)ccc2Cl)n(-c2nc3c(c(=O)[nH]2)CCC3)n1`: 37.1% (inactive).
For `Cc1ccc(OC(C)C(=O)Nc2ccc3c(c2)CCC3)cc1` (configuration not stated), the inhibition was 1.9% (inactive).
Next, `CC(C)c1cc(C(=O)N2CCOC(CCc3ccccc3)C2)no1` (configuration not stated): 56.6% (active); `Cc1cc(NC(=O)C23CC4CC(CC(C4)C2)C3)n(-c2nc(C)c(C)c(=O)[nH]2)n1`: 14.6% (inactive); `Oc1c(Cl)cc(Cl)cc1C1=NNC(c2ccccc2F)C1` (configuration not stated): 38.9% (inactive).
The same measure for `Cc1ccn2c(=O)nc(SCc3ccc(C(F)(F)F)cc3)nc2c1`: 22.7% (inactive); for `O=C(c1cc(COc2ccc3c(c2)CCCC3)on1)N1CCN(C2CCCC2)C(=O)C1`: 69.3% (active).
As to `O=C(/C=C/c1ccc(-c2cccc([N+](=O)[O-])c2)o1)N1CCCCC1`, the inhibition is 80.3% (active).
The same measure for `O=C1CCCCC1Sc1nnnn1-c1ccc(O)cc1` (configuration not stated): 41% (inactive).
Next, `Fc1ccccc1CCNc1ncnc2ccc(Cl)cc12`: 60.7% (active); `COc1cccc(-c2nnn(CCOc3ccccc3F)n2)c1`: 77.6% (active); `Cc1cc(NC(=O)C2CCC2)n(-c2ccc(C(F)(F)F)cn2)n1`: 79.6% (active).
The same measure for `COC(=O)c1sc(NC(=O)CCCl)c(C(=O)OC)c1C`: 101% (active); for `CC(NC(=O)CCl)c1cccc2ccccc12` (configuration not stated): 86.2% (active); for `CCc1cccc2c(C(=O)CSc3nnc(-c4cccnc4)o3)c[nH]c12`: 63.8% (active).
On to `OC(CN1CCCC1)Cn1c2ccc(Cl)cc2c2cc(Cl)ccc21` (configuration not stated), for which the inhibition is -9.02% (inactive).
The same measure for `N#CC(=Cc1ccc2c(c1)OCCO2)C(=O)Nc1ccc(SC(F)F)cc1`: 84.4% (active); for `CN(CCCCCCCCCCN(C)C(=O)Oc1cccc([N+](C)(C)C)c1)C(=O)Oc1cccc([N+](C)(C)C)c1`: 49.3% (inactive).
The same measure for `CC(C)c1nnc(NS(=O)(=O)c2ccc(Cl)s2)s1`: -36.5% (inactive); for `CCc1ccc(C(C)NC(=O)CCl)cc1` (configuration not stated): 68.1% (active); for `CCc1ccc(Nc2ncnc3c2nnn3C)cc1`: 69.2% (active).
For `O=C(CCl)Nc1ncc(Cc2ccccc2)s1`, the inhibition was -18.1% (inactive).
Consider `Nc1nc(-c2cccs2)cs1`, for which the inhibition was 76% (active).
Next, `Cc1cc(N)n(-c2nc3c(cnn3-c3ccc(C)c(C)c3)c(=O)[nH]2)n1`: 33.8% (inactive).
Next, `OC(c1ccccc1)c1nc(/C=C/c2ccccc2)cs1` (configuration not stated): 47.4% (inactive); `CCOc1ccc(Cl)cc1CNc1nnnn1C`: -8.06% (inactive); `Cc1ccc(S(=O)(=O)Nc2nc(-c3ccc(F)c(F)c3)cs2)cc1`: 80.1% (active).
As for `CCOC(=O)NC(=O)COC(=O)C1(Cc2ccccc2)CCCCC1`, the inhibition is 51.4% (active).
For the molecule `Cc1sc2nc(CSc3ccc(Br)cc3)nc(-n3ccnc3)c2c1C`, the inhibition is -19.2% (inactive).
For the molecule `O=C1CC(=O)CC2(CCCC2)C1`, the inhibition is 22.1% (inactive).
Next, `CCCc1ccc(NC(=O)c2cnc(C)cn2)cc1`: 100% (active); `Cc1cc(N)n(-c2cc(C(F)(F)F)ccc2Cl)n1`: 0.14% (inactive).
As for `CCCc1cc(=O)n2[nH]cc(-c3ccccc3)c2n1`, the inhibition was 11.4% (inactive).
The same measure for `NC(=O)c1ccc(CN2CCCc3cc(F)cc(F)c32)cc1`: 17.5% (inactive); for `Cc1nc(NC(=O)C2CC2)sc1Cc1ccccc1Cl`: 32.1% (inactive).
The same measure for `CC(C)(C)c1ccc(C=NOCc2ccc([N+](=O)[O-])cc2)cc1`: -20.2% (inactive).
For the molecule `COc1ccc(NC(=O)c2ccsc2)cc1OC(F)F`, the inhibition was 54.8% (active).
Next, `O=C(O)c1cn(Cc2cccc(F)c2)nc1OCc1cccc(F)c1`: 29.7% (inactive).
The same measure for `O=C(CSc1nnc(Cc2cccs2)n1C1CC1)N1CCOC1=O`: -19.6% (inactive).
Consider `Cc1ccc(-n2nc(C(=O)c3ccc(Cl)cc3)c(N)c(C#N)c2=O)cc1`, for which the inhibition was 94.6% (active).
The same measure for `NC1=NC(c2cccc(Cl)c2)n2c(nc3ccccc32)N1` (configuration not stated): 56.7% (active); for `O=C(CCl)NC(=O)NCc1cccs1`: -19.2% (inactive); for `O=[N+]([O-])c1cc(S(=O)(=O)C(F)(F)F)ccc1N1CCN(c2ccccc2F)CC1`: 24.3% (inactive).
Regarding `COc1ccc(NC(=O)c2sc(=O)n(CCOc3ccc(F)cc3)c2C)cc1OC`, the inhibition is 27.4% (inactive).
Next, `Cc1nc(N)sc1N=Nc1cc(C(F)(F)F)ccc1Cl`: 18.3% (inactive).
Next, `Fc1ccccc1Cc1noc(CN2CC[C@@H]3CCCC[C@H]3C2)n1`: 74.6% (active).
The same measure for `CC(C)OC(=O)c1ccc(NC(=O)CCCC(=O)O)cc1`: 50.8% (active); for `O=C(CC1CCS(=O)(=O)C1)Nc1ccc(F)c(-n2cccc2)c1` (configuration not stated): 58.4% (active).
